In the supplement of paper PMC6607015:
Counter-ions that a name gives are not always drawn.

system: A431; test: filipin (cholesterol) integrated intensity within LBPA endosomes, Z-score; higher = more cholesterol in LBPA endosomes; conditions: compound concentration in added solution (µM; 5 µl added to 20 µl cells): 10; 18 h
Method in brief: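 After 18 h on 5 µl of 10 µM compound solution in duplicate 384-well imaging plates, HeLa MZ or A431 cells, seeded at 3,500 per well in 20 µl, were fixed with 4% PFA. They were then labelled with 6C4 anti-LBPA antibody, filipin, propidium iodide and CellTracker green, and four 20× fields were recorded per well. Integrated LBPA or filipin intensity per cell, whole-cell or within LBPA endosomes, came from MetaXpress segmentation and was normalised to Z-scores in AcuityXpress.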

SMILES	filipin (z-score)
OCCN1CCN(CCCN2c3ccccc3C=Cc3ccccc32)CC1 [Opipramol dihydrochloride]	0.712
COc1cc(NS(=O)(=O)c2ccc(N)cc2)ncn1 [Sulfamonomethoxine]	-0.378
Cc1cc(-c2ccccc2)nnc1NCCN1CCOCC1 [Minaprine dihydrochloride]	-0.593
Clc1ccc2nsnc2c1NC1=NCCN1 [Tizanidine HCl]	-0.548
CN(C)CCOC(c1ccccc1)c1ccccc1 [Diphenhydramine hydrochloride]	-0.485
CN(C)CCCO[C@@H]1[C@H]2OC(C)(C)O[C@H]2O[C@@H]1[C@H](O)CO [Amiprilose hydrochloride]	-0.415
NC(=O)N/N=C/c1ccc([N+](=O)[O-])o1 [Nitrofural]	-0.506
N[C@@H](C(=O)N[C@@H]1C(=O)N2C(C(=O)O)=C(Cl)CS[C@H]12)c1ccccc1 [Cefaclor hydrate]	-0.522
COc1ccc(C(=O)NCc2ccc(OCCN(C)C)cc2)cc1OC [Itopride]	-0.581
CC1(C)O[C@@H]2C[C@H]3[C@@H]4C[C@H](F)C5=CC(=O)C=C[C@]5(C)[C@@]4(F)[C@@H](O)C[C@]3(C)[C@]2(C(=O)CO)O1 [Fluocinolone acetonide]	-0.163
NCC[C@H](O)C(=O)N[C@@H]1C[C@H](N)[C@@H](O[C@H]2O[C@H](CN)[C@@H](O)[C@H](O)[C@H]2O)[C@H](O)[C@H]1O[C@H]1O[C@H](CO)[C@@H](O)[C@H](N)[C@H]1O [Amikacin hydrate]	-0.672
